Bioassay records deposited in PubChem by several laboratories.
Mot1-301 SUMO: yeast Mot1-301 growth rescue at high temperature, primary screen, SUMOylation pathway inhibitor project, S. cerevisiae, ATP luminescence, 38.5C; growth rescue, % at 18.8 µM; hit rate 1% among 320,000; S. cerevisiae Mot1-301 growth rescue; percent above DMSO median, 100 means doubled; AID 2716, 2010;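 active = every valid replicate shows activation above 250% relative to neutral control wells; inactive = the rest, any valid replicate at or below 250%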
A1 inh: caspase 3/7 activation in MEF A1-2A-BIM cells, primary screen, A1 inhibitor project, cell-based, luminescence, HTS. Caspase-Glo 3/7 luminescence, 3 h; percent of clofoctol response, vehicle zero. caspase activation, % (concentration not given with the values). hit rate 0.066% among 330,000. AID 2462, 2010;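 active = over half of replicate activation scores above 10%, or exactly half above 10 with the replicate mean above 10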
NLRP3 yeast inh: NALP3 inflammasome inhibitors in reconstituted yeast, primary screen, luminescence, uHTS; AID 2825, 2010; inhibition, % at 10 µM; Yeast reconstituted NLRP3/ASC/caspase-1, beta-gal luminescence, 24 h; hit rate 0.39% among 330,000;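 active = inhibition of 50% or more; inactive = inhibition below 50%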
CHT PAM: CHT positive allosteric modulators, primary screen, cell-based, membrane potential dye, choline EC20 | High affinity choline transporter 1 (Homo sapiens), Q9GZV3 | CHT-expressing cells; stronger effect = higher value; LV-AA mutant CHT in HEK293 cells | B-score at 10 µM | hit rate 0.49% among 310,000 | AID 488977, 2010;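 active = initial fluorescence not abnormally high and integrated response B-score, plate-corrected, over 3 SD above library mean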
Target sequence (Q9GZV3 whole entry, looked up): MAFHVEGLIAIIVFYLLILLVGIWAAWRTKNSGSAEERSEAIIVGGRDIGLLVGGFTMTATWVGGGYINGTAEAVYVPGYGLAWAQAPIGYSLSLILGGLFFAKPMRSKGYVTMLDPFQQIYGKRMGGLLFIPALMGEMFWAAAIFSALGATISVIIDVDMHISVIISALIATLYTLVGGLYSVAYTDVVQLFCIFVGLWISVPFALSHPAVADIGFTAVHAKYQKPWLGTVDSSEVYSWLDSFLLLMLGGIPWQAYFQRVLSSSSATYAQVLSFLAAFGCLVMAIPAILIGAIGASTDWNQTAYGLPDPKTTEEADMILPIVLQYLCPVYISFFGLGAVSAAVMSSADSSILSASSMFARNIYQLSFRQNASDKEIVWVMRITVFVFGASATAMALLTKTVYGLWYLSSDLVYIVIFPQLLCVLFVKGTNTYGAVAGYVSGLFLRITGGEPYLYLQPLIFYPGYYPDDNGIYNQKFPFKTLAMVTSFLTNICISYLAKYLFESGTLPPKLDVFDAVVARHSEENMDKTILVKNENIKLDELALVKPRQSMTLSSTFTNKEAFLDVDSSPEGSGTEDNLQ
CHT block: inhibitors of human choline transporter CHT; B-score at 10 µM; CHT-expressing cells, membrane potential dye, choline response; stronger effect = lower value; hit rate 0.86% among 310,000; AID 488975, 2010; High affinity choline transporter 1 (Homo sapiens), Q9GZV3;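 active = B-score over 3 SD under the library average, and starting fluorescence ratio not unusually high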;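 also: choline stimulus applied at its EC90 after an EC20 pre-addition; B-score computed on integrated fluorescence ratio after choline addition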
NALP1 inh: NALP1 inflammasome inhibitors in reconstituted yeast, colorimetric, S. cerevisiae, triplicate retest; AID 2071, 2009; hit rate 0.61% among 280,000; inhibition, % at 10 µM; S. cerevisiae NALP1/ASC/caspase-1 growth, X-gal OD620, 72 h; in the data active = inhibition mostly above about 24%, no sharp cut-off; inactive = mostly below about 32%
CHT inh conf: CHT inhibitors, confirmation, cell-based, membrane potential dye, duplicate. hit rate 70% among 2,400. shares compounds with CHT block. CHT-expressing cells, choline membrane potential dye; LV-to-AA substituted CHT, HEK293 cells. CHT activity remaining % of control (stronger effect = lower value), % at 10 µM;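 active = choline transporter activity left, mean of duplicates at 10 µM, below buffer-only control mean minus 3 SD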;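 also: depolarization triggered by choline at its EC90 following an EC20 pre-addition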
HEK293 CHT ctr: membrane potential effects in parental HEK293, counter-screen for CHT inhibitor project, cell-based, membrane potential dye. choline response; active = decrease or increase beyond buffer ±3SD. AID 493222, 2011. hit rate 4% among 2,400. membrane potential ratio readout (active if shifted either direction beyond buffer ±3SD; no single direction) at 10 µM. shares compounds with CHT block;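 also: parental cells lack the transporter so any hit is non-specific; ratio is peak minus trough fluorescence over baseline after EC90 choline challenge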
Hits are given with their value; i = inactive; nt = no result given. An excerpt weighted towards active compounds, which were near 3% of everything screened.

SMILES | Mot1-301 SUMO | A1 inh | NLRP3 yeast inh | CHT PAM | CHT block | NALP1 inh | CHT inh conf | HEK293 CHT ctr
O=C(C1=C[C@@H](c2ccccc2)C[C@@H](OCCCCO)O1)N1CCOCC1 | i | i | i | i | -10 | i | i | i
c1cncc(CNCc2ccco2)c1 | i | i | nt | i | i | i | nt | nt
CCCC(O)(c1ccccc1)C(CN1CCOCC1)c1ccccc1 (configuration not stated) | i | i | i | i | i | i | nt | nt
CCCn1c(=O)c2ccccc2n2c(SCCOc3ccccc3)nnc12 | i | i | i | i | -6.2 | i | i | i
COc1cc(NC2CCCCC2O)c2nc(-c3ccc(Cl)cc3)ccc2c1 (configuration not stated) | i | i | i | i | -8.4 | i | 49% | i
COc1cc(C(=O)N2CCN(C(=O)c3cc(-c4ccccc4)n[nH]3)CC2)cc(OC)c1OC | i | i | i | i | i | i | nt | nt
O=c1ccc2cc3c(-c4ccccc4)coc3cc2o1 | i | i | i | i | i | i | nt | nt
C=CCn1c(NCc2cc(C)ccc2O)nc2ccccc21 | i | i | i | i | i | i | nt | nt
O=C(Nc1nccs1)c1cc(-c2ccccn2)nc2c(Cl)cccc12 | i | i | i | i | i | i | nt | nt
Cc1cc(C)nc(N2C(=O)CC(Cc3ccc(Cl)cc3)C2=O)n1 (configuration not stated) | i | i | i | i | i | i | nt | nt
CCOC(=O)CC1C(=O)NCCN1S(=O)(=O)c1ccc(NC(C)=O)cc1 (configuration not stated) | i | i | i | i | i | i | nt | nt
Cc1c(CCC(=O)NCCCn2ccnc2)c(=O)oc2c(C)c3occ(C(C)(C)C)c3cc12 | i | i | i | i | -5.5 | i | 29% | i
Cc1ccc(C(=O)c2ccccc2C(=O)Nc2ccccc2)cc1 | i | i | i | i | i | nt | nt | nt
Cc1nn(CC2CC2)c(=O)n1-c1ccc(Oc2ccccc2)cc1 | i | i | i | i | -12 | i | 59% | i
Cc1c(Cl)cccc1NCC(=O)NN=C1CCCC1 | i | i | i | i | -5.1 | i | 48% | i
COc1ccc(CSc2nc3nc(C)cc(C)n3n2)cc1F | i | i | i | i | -6 | i | 46% | i
CSCC[C@@H](C(=O)NCCCCCCCCCCC(=O)N1CCN(C(=O)OC(C)(C)C)CC1)n1cc(CCO)nn1 | i | i | i | i | -6.4 | nt | 40% | i
COc1ccc(C(CCNC(C)c2ccccc2)C(C)C)cc1 (configuration not stated) | i | i | i | i | i | i | nt | nt
Nc1c(C(=O)NCCN2CCOCC2)c2nc3ccccc3nc2n1CCc1ccccc1F | i | i | i | i | -7.84 | i | 29.8% | i
CC(=O)Nc1ccc(NC(=O)C(C)Sc2nc3ccccc3c(=O)n2CC2CCCO2)cc1 (configuration not stated) | i | i | i | i | i | nt | nt | nt
COc1ccccc1C(=O)NCC(=O)OCC(=O)Nc1ccc2[nH]c(=O)[nH]c2c1 | i | i | i | i | i | nt | nt | nt
c1ccc(CN2CCN(c3nc(-c4ccccc4)nc4ccccc34)CC2)cc1 | i | i | i | i | i | i | nt | nt
COC(=O)c1cccc(NC(=O)c2ccc(S(=O)(=O)N3CCN(C)CC3)cc2)c1 | i | i | i | i | -5.1 | i | 33% | i
CCOCCCNc1ncnc2c1nc1n2CCCC1 | i | i | i | i | i | i | nt | nt
O=S(=O)(c1ccc(F)c(F)c1)N1CCN(CCc2ccccc2)CC1 | i | i | i | i | -6.8 | nt | 54% | i
SMILES | Mot1-301 SUMO | A1 inh | NLRP3 yeast inh | CHT PAM | CHT block | NALP1 inh | CHT inh conf | HEK293 CHT ctr
CC(C)C(NC(=O)c1ccccc1Cl)C(=O)OCc1nc2scc(-c3ccccc3Cl)c2c(=O)[nH]1 (configuration not stated) | i | i | i | i | -5.1 | i | i | i
CCn1c(O)c(N=NC(=O)CNC(=O)/C=C/c2ccccc2)c2ccccc21 | i | i | i | i | i | i | nt | nt
O=C(NC(=S)NNC(=O)c1cccs1)c1ccc(Br)o1 | i | i | i | i | -7.5 | i | 43% | i
S=c1nccc(-c2ccc(Cl)cc2)[nH]1 | i | i | i | i | i | i | nt | nt
Cc1occc1-c1nnc(SCC(=O)Nc2nccs2)n1CCc1ccccc1 | i | i | i | i | -6.5 | i | i | i
Cc1cc(Br)c(NC(=O)CN2CCCC2)c(Br)c1 | nt | nt | i | nt | nt | i | nt | nt
COc1ccc(-n2nc(C(=O)NCC(=O)N3CCCC3)c3ccccc3c2=O)cc1Cl | i | i | i | i | i | i | nt | nt
COc1ccc(OC)c(S(=O)(=O)N2CCC(C(=O)N3CCc4ccccc4C3)CC2)c1 | i | i | i | i | i | i | i | i
CCCCn1c(SCC(=O)N2CCC(C)CC2)nc2ccsc2c1=O | i | i | i | i | i | i | 60.4% | i
COc1cccc(C2=NOC(C(=O)Nc3cccnc3Cl)C2)c1OC (configuration not stated) | i | i | i | i | -11.1 | i | i | i
COc1cc(/C=C/C(=O)O)cc(S(=O)(=O)Nc2ccc(S(=O)(=O)N3CCCCC3)cc2)c1OC | nt | nt | i | nt | nt | nt | nt | nt
Cc1nn(-c2ccccc2)nc1C(=O)Nc1nnc(C(F)(F)F)s1 | i | i | i | i | -12 | i | 43% | i
O=C(NCc1cccc(C(F)(F)F)c1)c1ccc(=O)[nH]c1 | i | i | i | i | i | i | nt | nt
Cc1cc(Sc2ccc([N+](=O)[O-])cn2)ccc1Br | i | i | i | i | i | nt | nt | nt
Oc1c(Br)cc(Br)cc1C=NCc1ccc(F)cc1 | i | i | i | i | -7.07 | i | 56.7% | i
O=C(Oc1cccccc1=O)c1ccccc1 | i | i | i | i | -6.9 | i | i | i
COc1cccc(OCCSc2nnc3sc4ccccc4n23)c1 | i | i | i | i | -8.7 | i | i | i
CCCn1c(=O)c(C(=O)NCc2cccnc2)c(O)c2ccccc21 | i | i | i | i | i | i | nt | nt
